Screening results deposited in PubChem BioAssay by NMMLSC.
RGS16-Gao – regulators of human RGS16-Galphao interaction; O15492+P09471; bead-based flow cytometry RGS16-Galphao binding, fluorescence; actives lie on both sides; binding response (% of control), % at 10 µM; 0.38% of 220,000 active; AID 1441;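 further: Galphao activated by GDP with aluminum fluoride before binding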
Target sequence (O15492 whole entry, looked up): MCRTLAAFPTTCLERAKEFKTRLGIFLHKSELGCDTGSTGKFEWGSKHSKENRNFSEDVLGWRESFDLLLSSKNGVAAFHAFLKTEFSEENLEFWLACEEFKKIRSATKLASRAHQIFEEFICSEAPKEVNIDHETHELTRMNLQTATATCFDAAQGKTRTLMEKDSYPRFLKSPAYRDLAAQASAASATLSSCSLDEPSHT
Target sequence (P09471 whole entry, looked up): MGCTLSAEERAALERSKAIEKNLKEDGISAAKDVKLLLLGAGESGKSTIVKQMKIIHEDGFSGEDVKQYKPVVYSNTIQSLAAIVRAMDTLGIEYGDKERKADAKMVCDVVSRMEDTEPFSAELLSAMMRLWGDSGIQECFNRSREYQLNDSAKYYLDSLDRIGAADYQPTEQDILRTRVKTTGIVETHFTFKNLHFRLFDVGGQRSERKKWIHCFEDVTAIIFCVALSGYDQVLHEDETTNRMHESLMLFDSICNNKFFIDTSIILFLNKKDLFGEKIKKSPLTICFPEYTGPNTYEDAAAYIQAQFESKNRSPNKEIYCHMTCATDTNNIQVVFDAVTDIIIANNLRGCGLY
RGS7-Gao reg – regulators of human RGS7-Galphao interaction | P09471 | Multiplexed bead flow cytometry, RGS7-Galphao binding; actives lie on both sides | binding response (% of control), % at 10 µM | 0.35% of 220,000 active; in the data active means binding response below about 49% or above about 150%; inconclusive means no clear call, values can overlap the other calls; inactive means in between;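 further: fluorescent Galphao held in activated GDP-AlF4 state binding bead-coupled RGS7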
Target sequence (P09471 whole entry, looked up): as above
RGS8-Gao reg – modulates binding of RGS8 to human Galphao. P09471. response (percent of control binding), % at 10 µM. 0.34% of 220,000 active. multiplexed bead flow cytometry; actives lie on both sides; in the data active means response below about 60% or above about 140%; inactive means in between;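 further: Galphao activated as the GDP aluminium fluoride complex binding bead-coupled RGS8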
Avidin fluor – avidin bead compound fluorescence profile. 0.38% of 220,000 active. fluorescence (KMESF) at 10 µM. Avidin beads, compound fluorescence 488/530 nm, flow cytometry; active compounds read high. AID 1775; in the data active means fluorescence above about 47
RGS4-Gao reg – human RGS4-Galphao interaction regulation. P09471. Multiplexed bead flow cytometry, RGS4-Galphao binding; actives lie on both sides. binding response (% of control), % at 10 µM. 0.33% of 220,000 active. AID 1415; in the data active means binding response below about 49% or above about 150%; inactive means in between;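 further: fluorescent Galphao activated with aluminum fluoride binding bead-coupled RGS4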
GSH fluor – GSH bead compound fluorescence profile | 0.25% of 190,000 active | GSH beads flow cytometry, compound fluorescence 488/530 nm; active compounds read high | fluorescence (KMESF) at 10 µM; in the data active means fluorescence above about 89;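 further: glutathione beads carrying GST-tagged Bcl family fusion proteins plus one bare bead set; values are compound well signal with DMSO vehicle wells as background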
RGS-Gao – RGS4-Galphao interaction regulator (human) | shares compounds with RGS16-Gao | multiplexed bead flow cytometry, RGS–Galpha-o binding | RGS4–Galpha-o binding response, % at 10 µM | 99% of 1,600 active | AID 1504;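 further: fluorescently labeled Galpha-o bound to GDP with aluminium fluoride binding biotinylated RGS beads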
Biotin-avidin – biotin-avidin bead binding disruption counter-screen; inhibition, % at 10 µM; 1,700 tested, under 10 active; shares compounds with RGS16-Gao; streptavidin beads, fluorescein-biotin binding, flow cytometry;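 active means inhibition above 50%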;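 further: median green fluorescence of gated singlet beads compared with DMSO control wells; 0% = DMSO wells and 100% = complete loss of bead fluorescence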
RGS8-Gao confirm – confirmation of regulators of human RGS8-Galphao interaction | shares compounds with RGS16-Gao | bead-based flow cytometry RGS8-Galphao binding, fluorescence; actives lie on both sides | binding response (% of control), % at 10 µM | 3% of 1,700 active; in the data active means binding response below about 72% or above about 130%; inactive means in between;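 further: Galphao activated as GDP AlF4 complex before binding bead RGS8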
RGS7-Gao confirm – RGS7-Galphao interaction regulation, single point confirmation. bead-based flow cytometry RGS7-Galphao binding; actives lie on both sides. response (percent of control binding), % at 10 µM. AID 1837. 7.8% of 1,700 active. shares compounds with RGS16-Gao; in the data active means response below about 75% or above about 130%; inactive means in between;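 further: fluorescent Galphao activated with GDP and aluminum fluoride binding bead-coupled RGS7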
RGS16-Gao single – RGS16-Galphao interaction regulation, single point confirmation; shares compounds with RGS16-Gao; bead-based flow cytometry, RGS16-Galphao binding; actives lie on both sides; response (% of control binding), % at 10 µM; 4% of 1,700 active; AID 1838; in the data active means response below about 74% or above about 130%; inactive means in between;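 further: Galphao activated as the GDP aluminium fluoride complex binding bead-coupled RGS16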
RGS4-Gao single – RGS4-Galphao interaction regulation, single point confirmation; binding response (% of control), % at 10 µM; 4% of 1,700 active; AID 1840; shares compounds with RGS16-Gao; RGS4-Galphao binding, multiplexed bead flow cytometry; actives lie on both sides; in the data active means binding response below about 74% or above about 130%; inactive means in between
RGS19-Gao conf – confirmation of regulators of human RGS19-Galphao interaction. shares compounds with RGS16-Gao. bead-based flow cytometry RGS19-Galphao binding; actives lie on both sides. response (percent of control binding), % at 10 µM. 5% of 1,700 active. AID 1841; in the data active means response below about 50% or above about 160%; inactive means in between;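 further: 100% = no compound control and 0% = blank background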
The depositor's hits bear a star; [ ] = dose if it differs, or a comment. In the library only some 1.2% were active in any assay of this set; here they are far more common. Unless noted, how the calls were made is not given here.

What do the screens show for `CCN(CC)C(=O)c1ccc(S(=O)(=O)NCc2cccnc2)cc1`?
GSH fluor: 39; Biotin-avidin: 2; RGS8-Gao confirm: 101; RGS7-Gao confirm: 122; RGS16-Gao single: 106; RGS4-Gao single: 108; RGS19-Gao conf: 118

What do the screens show for `Cc1cc(Cl)c(S(=O)(=O)N2CCN(c3ccccn3)CC2)cc1OCC(=O)NC1CCCCC1`?
RGS16-Gao: 96; RGS7-Gao reg: inconclusive; RGS8-Gao reg: 101; Avidin fluor: 6; RGS4-Gao reg: 95

What do the screens show for `CCn1ccc(-c2ccccc2)c(C#N)c1=O`?
RGS16-Gao: 99; RGS7-Gao reg: 102; RGS8-Gao reg: 100; Avidin fluor: 10; RGS4-Gao reg: 102; GSH fluor: 11

What do the screens show for `CC(=O)Nc1ccccc1C(=O)C(=O)Nc1ccc(C)c(C)c1`?
RGS16-Gao: 251*[activator]; RGS7-Gao reg: 109; RGS8-Gao reg: 127; Avidin fluor: 16; RGS4-Gao reg: 110; GSH fluor: 6; RGS-Gao: 110*; Biotin-avidin: -1; RGS8-Gao confirm: 100; RGS7-Gao confirm: 107; RGS16-Gao single: 104; RGS4-Gao single: 105; RGS19-Gao conf: 88

Results for O=C(NCc1cccnc1)C(=O)NCC1OCCN1S(=O)(=O)c1cc(F)ccc1F (stereo not drawn) ?
RGS16-Gao: 200*[activator]; RGS7-Gao reg: inconclusive; RGS8-Gao reg: 115; Avidin fluor: 75*; RGS4-Gao reg: 206*[activator]; Biotin-avidin: -1; RGS8-Gao confirm: 100; RGS7-Gao confirm: 95; RGS16-Gao single: 96; RGS4-Gao single: 95; RGS19-Gao conf: 124

Results for CCN1CCN(Cc2cc(=O)oc3ccc(Cl)cc23)CC1 ?
RGS16-Gao: 245; RGS7-Gao reg: 107; RGS8-Gao reg: 144*[activator]; Avidin fluor: 10; RGS4-Gao reg: 108; GSH fluor: 26; RGS-Gao: 108*; Biotin-avidin: 2; RGS8-Gao confirm: 102; RGS7-Gao confirm: 103; RGS16-Gao single: 102; RGS4-Gao single: 98; RGS19-Gao conf: 107

What do the screens show for `Clc1ccc(N/N=C/c2ccncc2)cc1Cl`?
RGS16-Gao: 199*[activator]; RGS7-Gao reg: 113; RGS8-Gao reg: 128; Avidin fluor: 7; RGS4-Gao reg: 109; GSH fluor: 11; RGS-Gao: 109*; Biotin-avidin: 0; RGS8-Gao confirm: 100; RGS7-Gao confirm: 103; RGS16-Gao single: 102; RGS4-Gao single: 103; RGS19-Gao conf: 99

Results for CC(CC(=O)O)Nc1ccccc1O (stereo not drawn) ?
RGS16-Gao: 122; RGS7-Gao reg: 104; RGS8-Gao reg: 105; Avidin fluor: 6; RGS4-Gao reg: 109; GSH fluor: 21

What do the screens show for `CN(C)/C=C/C(=O)c1cnc(-c2ccc(Cl)cc2)s1`?
RGS16-Gao: -6.2*; RGS7-Gao reg: 2.5*; RGS8-Gao reg: 7.8*; Avidin fluor: 0; RGS4-Gao reg: 3.1*; GSH fluor: 10; Biotin-avidin: 0; RGS8-Gao confirm: 99; RGS7-Gao confirm: 91; RGS16-Gao single: 99; RGS4-Gao single: 96; RGS19-Gao conf: 96

Results for O=C(Nc1ccc(Cl)c(Cl)c1)OCCNC(=O)c1ccncc1 ?
RGS16-Gao: 104; RGS7-Gao reg: inconclusive; RGS8-Gao reg: 81; Avidin fluor: 11; RGS4-Gao reg: 96; GSH fluor: 11; Biotin-avidin: 0; RGS8-Gao confirm: 103; RGS7-Gao confirm: 106; RGS16-Gao single: 105; RGS4-Gao single: 104; RGS19-Gao conf: 92

Results for O=C(Nc1ccc(C(=O)NC2CCCCC2)cc1)c1cccnc1 ?
RGS16-Gao: 105; RGS7-Gao reg: inconclusive; RGS8-Gao reg: 101; Avidin fluor: 9; RGS4-Gao reg: 102; GSH fluor: 19

What do the screens show for `CCN(C(=O)CSc1cc(C)c2ccccc2n1)C1CCS(=O)(=O)C1` (stereo not drawn)?
RGS16-Gao: 8.0*; RGS7-Gao reg: 12*; RGS8-Gao reg: 13*; Avidin fluor: 0; RGS4-Gao reg: 14*; GSH fluor: 14; Biotin-avidin: 0; RGS8-Gao confirm: 98; RGS7-Gao confirm: 93; RGS16-Gao single: 96; RGS4-Gao single: 95; RGS19-Gao conf: 76

What do the screens show for `COCCCN1CN(Cc2ccccc2)CNC1=S`?
RGS16-Gao: -3.3*; RGS7-Gao reg: 83; RGS8-Gao reg: 72; Avidin fluor: 6; RGS4-Gao reg: 79; GSH fluor: 15; RGS-Gao: 79*; Biotin-avidin: 0; RGS8-Gao confirm: 99; RGS7-Gao confirm: 100; RGS16-Gao single: 101; RGS4-Gao single: 99; RGS19-Gao conf: 94

Results for Cc1ccc(N2C(=O)C3CCC(C)(C2=O)C3(C)C)cc1 (stereo not drawn) ?
RGS16-Gao: 100; RGS7-Gao reg: inconclusive; RGS8-Gao reg: 100; Avidin fluor: 4; RGS4-Gao reg: 98

How did COc1cc(NC(=O)CS(=O)(=O)c2ccc(C)cc2)cc(OC)c1OC do in these assays?
RGS16-Gao: 101; RGS7-Gao reg: 101; RGS8-Gao reg: 100; Avidin fluor: 15; RGS4-Gao reg: 102; GSH fluor: 33

How did CCC(C)(C)NC(=O)C(c1cccn1C)N(C(=O)Cn1nnc2ccccc21)c1ccccc1OC (stereo not drawn) do in these assays?
RGS16-Gao: 24*; RGS7-Gao reg: 79; RGS8-Gao reg: 68; Avidin fluor: 5; RGS4-Gao reg: 77; GSH fluor: 16; RGS-Gao: 77*; Biotin-avidin: -1; RGS8-Gao confirm: 97; RGS7-Gao confirm: 48*; RGS16-Gao single: 79; RGS4-Gao single: 60*; RGS19-Gao conf: 59
